PubChem BioAssay (NCATS)
Records with an inconclusive call do not appear. Activity calls are given as the source filed them. Unless noted, calls follow the shape of the dose curve; as a rule, active = well fitted curve in either direction with a large enough effect (not every such curve was filed as active); inconclusive = small, poorly fitted or top-dose-only effect, or another doubt; inactive = flat fitted curve, though single readings scatter.

Columns and labels:
[1] = biological target: Lysosomal acid glucosylceramidase (Homo sapiens) (UniProt P04062); test: Glucocerebrosidase-p2 (AID 348; in the data active = potency below about 10 µM; also: potency is read from the fitted curve at half-maximal effect); conditions: purified GBA, blue fluorogenic substrate, 40 min
Chain of Lysosomal acid glucosylceramidase (Homo sapiens) (P04062 whole entry, looked up): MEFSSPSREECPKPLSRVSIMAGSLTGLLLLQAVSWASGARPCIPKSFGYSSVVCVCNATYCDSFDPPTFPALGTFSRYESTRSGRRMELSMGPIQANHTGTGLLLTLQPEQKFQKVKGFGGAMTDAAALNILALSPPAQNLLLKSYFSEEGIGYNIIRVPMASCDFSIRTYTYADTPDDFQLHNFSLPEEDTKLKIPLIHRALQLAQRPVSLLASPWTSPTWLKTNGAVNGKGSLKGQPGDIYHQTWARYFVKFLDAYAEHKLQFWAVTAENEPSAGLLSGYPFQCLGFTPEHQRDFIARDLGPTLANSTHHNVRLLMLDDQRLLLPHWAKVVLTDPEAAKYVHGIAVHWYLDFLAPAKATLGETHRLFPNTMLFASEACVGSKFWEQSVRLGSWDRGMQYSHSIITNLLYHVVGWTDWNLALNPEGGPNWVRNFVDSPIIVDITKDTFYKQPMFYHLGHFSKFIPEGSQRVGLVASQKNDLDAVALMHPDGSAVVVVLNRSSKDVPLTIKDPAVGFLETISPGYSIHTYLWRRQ
Outline: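 Normal human glucocerebrosidase (0.2 nM) with blue fluorogenic substrate (80 uM final) in citrate/phosphate pH 5.9 with 10mM sodium taurocholate, 0.01% tween-20; 40 min RT, NaOH/glycine stop; fluorescence Ex 365/Em 440; AC50 from a titration from 0.6 nM upwards.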

[2] = AP1 Signaling Pathway (AID 357); conditions: ME-180 AP-1-bla reporter, EGF-induced, beta-lactamase ratio, 5 h; at 7.69 µM (top of the series) unless noted;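 also: ME-180 reporter cells stimulated with EGF at its EC50 level; % is scaled to controls: 0 for no effect and ±100 for the full control effect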
Outline: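 In this screen, ME-180 cells in Opti-MEM with 0.5% dialyzed FBS received EC50 EGF and compound titrations for 5 h. AP-1 reporter beta-lactamase was detected via CCF4 ratio, giving AC50 for positive and negative modulators.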

[3] = NFAT Signaling Pathway (AID 444); conditions: Jurkat NFAT-bla M1, carbachol, beta-lactamase ratio, 5 h; at 7.69 µM (top of the series) unless noted;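 also: carbachol stimulus at about its EC50 of 1 µM final; % is scaled to controls: 0 for no effect and ±100 for the full control effect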
Outline: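 Jurkat cells with NFAT-driven β-lactamase reporter and co-expressed M1 receptor, stimulated with carbachol (final 1 uM, ~EC50), compound titration, 5 h at 37 °C. CCF4 loaded 1 h at RT; 460/530 nm ratio gave %activity and AC50.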

[4] = Stat Signaling Pathway (AID 446); conditions: ME-180 (cervical carcinoma) SIE beta-lactamase reporter, IL-6 stimulated, 5 h; at 7.69 µM (top of the series) unless noted;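 also: ME-180 cervical cancer cells given 40 pM IL-6 alongside compound; SIE-controlled beta-lactamase reporter measured as 460/530 nm FRET emission ratio; % is scaled to controls: 0 for no effect and ±100 for the full control effect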
Outline: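 Compound effects on IL-6-induced STAT reporter activity were measured in ME-180 cells. After overnight culture, cells were co-treated with 40 pM IL-6 for 5 hrs before beta-lactamase substrate loading at room temperature.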

[5] = biological target: Glucocorticoid receptor (Homo sapiens) (UniProt P04150); test: GR-GFP Redistribution (AID 450;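 active = compounds whose dose series gives a full or clear partial fitted curve of increased nuclear translocation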; also: potency is read from the fitted curve at half-maximal effect); conditions: U2OS GR-GFP nuclear translocation, laser cytometry, 2 h
Chain of Glucocorticoid receptor (Homo sapiens) (P04150 whole entry, looked up, the tested form may be a part): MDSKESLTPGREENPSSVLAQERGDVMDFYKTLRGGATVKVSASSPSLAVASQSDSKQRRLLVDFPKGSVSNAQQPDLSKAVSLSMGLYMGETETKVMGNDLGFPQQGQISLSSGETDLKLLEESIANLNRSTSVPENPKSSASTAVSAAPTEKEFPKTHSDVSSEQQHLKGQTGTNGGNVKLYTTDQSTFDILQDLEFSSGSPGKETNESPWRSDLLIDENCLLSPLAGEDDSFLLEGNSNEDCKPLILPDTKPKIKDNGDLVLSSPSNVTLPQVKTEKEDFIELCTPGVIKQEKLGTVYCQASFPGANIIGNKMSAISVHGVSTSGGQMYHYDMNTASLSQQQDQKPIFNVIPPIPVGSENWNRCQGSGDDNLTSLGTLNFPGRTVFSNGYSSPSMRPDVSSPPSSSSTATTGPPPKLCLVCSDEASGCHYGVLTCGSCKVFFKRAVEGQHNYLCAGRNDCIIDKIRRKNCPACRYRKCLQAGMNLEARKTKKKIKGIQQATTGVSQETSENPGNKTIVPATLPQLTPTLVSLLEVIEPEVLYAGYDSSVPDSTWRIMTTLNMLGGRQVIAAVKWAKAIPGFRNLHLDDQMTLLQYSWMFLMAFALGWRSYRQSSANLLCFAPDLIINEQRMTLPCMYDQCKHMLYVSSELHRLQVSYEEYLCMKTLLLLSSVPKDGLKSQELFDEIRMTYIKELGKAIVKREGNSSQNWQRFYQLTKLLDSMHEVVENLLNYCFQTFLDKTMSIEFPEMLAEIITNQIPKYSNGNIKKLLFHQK

[6] = biological target: Glucocorticoid receptor (Homo sapiens) (UniProt P04150); test: GR-EFC Redistribution (AID 451; calls by dose curve; also: potency is read from the fitted curve at half-maximal effect); conditions: CHO-K1 GR-EFC translocation, beta-gal luminescence, 2 h
Outline: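 CHO-K1 cells expressing nuclear EA and GR-ED fragments of b-gal; compounds titrated up to 46 uM final, 2 h at 37 C. GR nuclear translocation read as complemented b-gal luminescence after 1 h RT detection.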

[7] = biological target: Mitogen-activated protein kinase 10 (Mus musculus) (UniProt Q61831); test: JNK3 AlphaScreen Assay (AID 530); conditions: JNK3 lysate, c-Jun phosphorylation; series mostly up to 11.4 µM;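 also: kinase came from lysate of stimulated human HepG2 cells; signal reports phosphorylation of biotinylated GST-cJun 1-79 at Ser73 with 10 µM ATP; % is scaled to controls: 0 for no effect and ±100 for the full control effect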
Outline: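 HepG2 lysate (IL-1b/TNFa pre-activated) + biotin-GST-cJun 1-79 + anti-pSer73 cJun; cpd titration, 15 min RT; ATP 10 uM start; Tris pH 7.6, MgCl2, DTT, vanadate; beads in EDTA buffer; AlphaScreen.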

[8] = biological target: 3',5'-cyclic-AMP phosphodiesterase 4B (Homo sapiens) (UniProt Q07343); test: qHTS Assay for Inhibitors of PDE-IV (AID 607; active = well fitted activation curve with a large enough effect in the main read-out, with a control signal flat, not every such curve was filed as active; also: % of control where 0% means no effect); conditions: HEK293 ACTOne CNG channel cells, membrane potential fluorescence; series mostly up to 22.9 µM
Chain of 3',5'-cyclic-AMP phosphodiesterase 4B (Homo sapiens) (Q07343 whole entry, looked up): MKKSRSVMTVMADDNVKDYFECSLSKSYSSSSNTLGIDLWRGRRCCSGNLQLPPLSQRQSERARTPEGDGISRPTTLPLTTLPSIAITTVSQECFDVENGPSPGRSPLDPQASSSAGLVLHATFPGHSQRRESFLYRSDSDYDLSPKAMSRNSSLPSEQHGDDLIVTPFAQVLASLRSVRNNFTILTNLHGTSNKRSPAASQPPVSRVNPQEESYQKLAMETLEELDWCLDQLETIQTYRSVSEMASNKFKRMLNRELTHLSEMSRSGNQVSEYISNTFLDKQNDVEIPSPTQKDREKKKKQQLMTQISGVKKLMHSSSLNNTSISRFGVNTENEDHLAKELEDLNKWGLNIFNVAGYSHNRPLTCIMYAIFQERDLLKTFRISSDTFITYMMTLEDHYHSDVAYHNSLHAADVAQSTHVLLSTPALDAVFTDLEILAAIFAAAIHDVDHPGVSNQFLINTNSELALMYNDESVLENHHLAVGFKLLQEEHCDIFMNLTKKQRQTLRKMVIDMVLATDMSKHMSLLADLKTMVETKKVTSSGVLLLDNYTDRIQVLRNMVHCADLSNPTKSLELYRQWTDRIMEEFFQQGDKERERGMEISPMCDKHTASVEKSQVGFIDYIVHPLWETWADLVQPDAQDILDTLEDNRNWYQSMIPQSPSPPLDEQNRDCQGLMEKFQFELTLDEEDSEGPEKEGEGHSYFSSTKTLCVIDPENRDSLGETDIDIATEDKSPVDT
Outline: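 ACTOne HEK293 cells carry a modified cAMP-gated CNG channel and express endogenous PDE4; plated 1000 cells/well, compounds up to 22.9 uM final. Membrane-potential dye fluorescence (ex 535/em 590) was read; parental cells received 10 uM forskolin + 100 uM RO 20-1724.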

NCC(=O)[C@@H](O)[C@H](O)[C@H](O)CO
inactive: Potency [1] > 11.4 µM | activity change, negative = inhibition [2] -1.89% | activity change, negative = inhibition [3] 8.35% | activity, negative = inhibition [4] 3.6% | Potency [5] > 46 µM | Potency [6] > 9.22 µM | Potency [7] | Potency [8]

Cc1ncc(CSc2ccccc2N)c(CO)c1O
inactive: Potency [1] > 11.4 µM | activity change, negative = inhibition [2] 6.48% | activity change, negative = inhibition [3] 1.52% | activity, negative = inhibition [4] -0.62% | Potency [5] > 46 µM | Potency [6] > 9.22 µM | Potency [7] | Potency [8]

C[N+]1(C)CCO[C@](O)(c2ccccc2)C1
inactive: Potency [1] > 11.4 µM | activity change, negative = inhibition [2] 7.17% | activity change, negative = inhibition [3] -3.28% | activity, negative = inhibition [4] 6.89% | Potency [5] > 46 µM | Potency [6] > 9.22 µM | Potency [7] | Potency [8]

C/C(=N/NC(=O)c1ccncc1)c1ccccc1Cl
inactive: Potency [1] > 11.4 µM | activity change, negative = inhibition [2] 12.5% | activity change, negative = inhibition [3] 8.3% | activity, negative = inhibition [4] -2.05% | Potency [5] > 46 µM | Potency [6] > 9.22 µM | Potency [7] | Potency [8]

Cc1ccc(S(=O)(=O)OC2CCN(C)CC2)cc1
inactive: Potency [1] > 11.4 µM | activity change, negative = inhibition [2] 0.369% | activity change, negative = inhibition [3] 2.31% | activity, negative = inhibition [4] 3.66% | Potency [5] > 46 µM | Potency [6] > 9.22 µM | Potency [7] | Potency [8]

CCCNc1ncnc2[nH]ncc12
inactive: Potency [1] > 11.4 µM | activity change, negative = inhibition [2] -4.57% | activity change, negative = inhibition [3] 5.61% | activity, negative = inhibition [4] -1.7% | Potency [5] > 46 µM | Potency [6] > 9.22 µM | Potency [7] | Potency [8]

COC(=O)c1cc(-c2ccc3ccccc3c2)[nH]c(=O)c1C#N
inactive: Potency [1] > 11.4 µM | activity change, negative = inhibition [2] -3.94% | activity change, negative = inhibition [3] 1.77% | activity, negative = inhibition [4] -1.42% | Potency [5] > 46 µM | Potency [6] > 9.22 µM | Potency [7] | Potency [8]

CN1CCN(CCCNN)CC1
inactive: Potency [1] > 11.4 µM | activity change, negative = inhibition [2] 3.15% | activity change, negative = inhibition [3] 0.682% | activity, negative = inhibition [4] 1.99% | Potency [5] > 46 µM | Potency [6] > 9.22 µM | Potency [7] | Potency [8]

C[C@H]1[C@H](C)CC[C@]2(C(=O)O)CC[C@]3(C)C(=CC[C@@H]4[C@]5(C)C[C@H](O)[C@@H](O)[C@@](C)(CO)[C@@H]5[C@H](O)C[C@@]43C)[C@H]12
inactive: Potency [1] > 11.4 µM | activity change, negative = inhibition [2] -6.13% | activity change, negative = inhibition [3] 27.7% | activity, negative = inhibition [4] 8.93% | Potency [5] > 46 µM | Potency [6] > 9.22 µM | Potency [7] | Potency [8]

Nc1nc2nc3c(nc2c(=O)[nH]1)CN(c1ccc(C(=O)O)cc1)C3=O
inactive: Potency [1] > 11.4 µM | activity change, negative = inhibition [2] -9.73% | activity change, negative = inhibition [3] 13.8% | activity, negative = inhibition [4] -8.98% | Potency [5] > 46 µM | Potency [6] > 9.22 µM | Potency [7] | Potency [8]

O=C(O)[C@H]1CCc2ccc3ccccc3c2[C@H]1c1cccc2ccccc12
inactive: Potency [1] > 11.4 µM | activity change, negative = inhibition [2] -12.8% | activity change, negative = inhibition [3] -25.8% | activity, negative = inhibition [4] -8.82% | Potency [5] > 46 µM | Potency [6] > 9.22 µM | Potency [7] | Potency [8]

Cn1ncc2c(Cl)ncnc21
inactive: Potency [1] > 11.4 µM | activity change, negative = inhibition [2] 2.44% | activity change, negative = inhibition [3] 17.9% | activity, negative = inhibition [4] 13.8% | Potency [5] > 46 µM | Potency [6] > 9.22 µM | Potency [7] | Potency [8]

O=C1c2ccccc2C(=O)N1c1ccc(Cc2ccc(N3C(=O)c4ccccc4C3=O)cc2)cc1
inactive: Potency [1] > 11.4 µM | activity change, negative = inhibition [2] -0.978% | activity change, negative = inhibition [3] 8.54% | activity, negative = inhibition [4] -2.37% | Potency [5] > 46 µM | Potency [6] > 9.22 µM | Potency [7] | Potency [8]

CC(C)[C@H](Nc1ncnc2nc[nH]c12)C(=O)O
inactive: Potency [1] > 11.4 µM | activity change, negative = inhibition [2] 7.63% | activity change, negative = inhibition [3] -3.53% | activity, negative = inhibition [4] -3.88% | Potency [5] > 46 µM | Potency [6] > 9.22 µM | Potency [7] | Potency [8]

CC(C)=C[C@H]1[C@@H](COC(=O)c2cc3c(cc2Cl)OCO3)C1(C)C
inactive: Potency [1] > 11.4 µM | activity change, negative = inhibition [2] 9.62% | activity change, negative = inhibition [3] 1.43% | activity, negative = inhibition [4] 13.6% | Potency [5] > 46 µM | Potency [6] > 9.22 µM | Potency [7] | Potency [8]

NC(=O)NOC[C@@H]1NC(=O)NC1=O
inactive: Potency [1] > 11.4 µM | activity change, negative = inhibition [2] 0.037% | activity change, negative = inhibition [3] 8.44% | activity, negative = inhibition [4] 9.07% | Potency [5] > 46 µM | Potency [6] > 9.22 µM | Potency [7] | Potency [8]
